Bioassay records (PubChem)
Sampled rows, rich in hits. Any-hit rate of the full collection: about 2.4%.
D2 ag-1 = agonists of human D2 dopamine receptor (beta-arrestin). activation, % (no concentration beside the values). 360,000 tested, 0.084% active. P14416. DiscoveRx PathHunter D2 beta-arrestin, luminescence, 90 min; 100% = 57 uM dopamine signal; in the data active = activation above about 40%
Target sequence (P14416 whole entry, looked up): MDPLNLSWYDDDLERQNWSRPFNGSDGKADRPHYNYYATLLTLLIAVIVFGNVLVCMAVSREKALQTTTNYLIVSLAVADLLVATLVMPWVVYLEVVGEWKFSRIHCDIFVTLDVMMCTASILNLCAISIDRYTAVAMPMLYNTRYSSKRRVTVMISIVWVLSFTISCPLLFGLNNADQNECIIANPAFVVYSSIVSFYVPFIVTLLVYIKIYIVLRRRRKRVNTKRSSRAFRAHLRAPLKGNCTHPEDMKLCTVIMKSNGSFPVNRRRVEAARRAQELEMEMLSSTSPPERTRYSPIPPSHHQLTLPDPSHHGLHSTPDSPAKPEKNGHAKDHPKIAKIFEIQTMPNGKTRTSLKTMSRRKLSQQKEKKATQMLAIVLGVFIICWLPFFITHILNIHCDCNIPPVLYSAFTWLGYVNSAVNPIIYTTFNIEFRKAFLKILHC
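Agonist mode: compounds alone added to overnight-plated D2 PathHunter cells for 90 min at 37 C, with 57 uM final dopamine (EC100) defining full response. Beta-arrestin recruitment detected by chemiluminescent reagent, read after 1 h at ambient temperature.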
D2 PAM-1 = D2 dopamine receptor (human) potentiation | HEK293 T-REx D2, calcium flux, EC20 dopamine potentiation | 340,000 tested, 0.34% active | potentiation, % at 10 µM | P14416 | AID 485347;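 active = potentiation over 3 SD above the plate norm, cut at about 30% in these data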; also: 0% is about no effect
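Tetracycline-induced Hek293 Trex D2 cells, force-coupled to calcium, loaded with no-wash calcium dye. Compound added with 180 s kinetic read for agonism, then EC20 dopamine and a further 180 s read for potentiation.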
D2 PAM-2 = human D2 receptor positive allosteric modulation. DiscoveRx D2 beta-arrestin cells, luminescence, 90 min; 100% = 57 uM dopamine signal. potentiation, % (test concentration not listed). P14416. AID 624464. 360,000 tested, 0.23% active; in the data active = potentiation above about 50%
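PathHunter D2 cells, attached overnight at 37 deg C, received compound in DMSO plus dopamine at EC20 (50 nM final) for 90 min at 37 deg C. Beta-arrestin recruitment was read as luminescence after 1 h with detection reagent at ambient temperature.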
D2 ag-2 = activates the human D2 dopamine receptor; HEK293 T-REx D2 cells, calcium flux agonist mode; P14416; AID 485358; activation, % at 2 µM; 340,000 tested, 0.53% active;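 active = activation over 3 SD above normal in the single-dose calcium agonist read, cut at about 30% in these data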; also: 0% is about no effect
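Tetracycline-induced HEK293 Trex cells with D2 receptor force-coupled to calcium signaling, plated overnight at 30 C and loaded with no-wash calcium dye. Calcium flux read kinetically for 180 s after compound addition; responses flag agonists.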
D2 antagonist = antagonizes the human D2 dopamine receptor. P14416. HEK293 TREx D2 cells, calcium flux, dopamine EC80. inhibition, % at 10 µM. 340,000 tested, 2% active. AID 485344; in the data active = inhibition above about 30%; inactive = below that, where a call was filed; also: 0% is about no effect
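Read-out: kinetic calcium fluorescence (1 cycle/s) in inducible HEK293 T-REx D2 cells after an EC80 dopamine addition that followed 180 s compound preincubation. Loss of the dopamine response indicates antagonism.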
Starred values were filed as active, the others as inactive; ? = inconclusive; nt = no result given; ! = not confirmed by another sample.

SMILES	D2 ag-1	D2 PAM-1	D2 PAM-2	D2 ag-2	D2 antagonist
CC(=O)Nc1ccc(NS(=O)(=O)c2ccc(C)cc2)cc1[N+](=O)[O-]	-1	0	-7	-1	-3
CCOc1ccc(C(=O)N(Cc2nc(-c3cccc(C)c3)no2)C(C)C)cc1	nt	nt	nt	0	nt
Cc1cc(C)c2c(n1)nn1c(NCCCN3CCOCC3)cc(C)nc21	-3	nt	-12	nt	nt
CS(=O)(=O)N1CCc2cc(C(=O)N3CCCCC3)ccc21	2	-5	-4	0	4
COC(=O)c1ccccc1NC(=O)c1cnn2c(C(F)F)cc(C3CC3)nc12	-1	33*	15	-2	-27
COc1cccc(NC(=O)C2CCCN(S(=O)(=O)c3ccc4[nH]c(=O)ccc4c3)C2)c1 (stereo unspecified)	nt	14	nt	0	nt
COc1ccc(Cl)cc1NC(=O)NCC1CCN(C(=O)OC(C)(C)C)CC1	-8	-33	-16	-1	95*
Oc1ccc(C2CNCCc3c2cc(O)c(O)c3Cl)cc1 (stereo unspecified)	?	9	58*!	0	-3
CC(=O)Nc1cccc(NC(=O)c2c(-c3ccccc3)c(-c3ccccc3)nn(C)c2=O)c1	nt	-10	nt	0	nt
FC(F)(F)c1nnc2ccc(NCc3cccnc3)nn12	0	2	-1	-2	-10
O=C(NCCN1CCN(c2ccccc2F)CC1)C1CCCN(S(=O)(=O)c2cnc[nH]2)C1 (stereo unspecified)	15	12	67*	-1	20
CCn1cc(C(=O)N2CCc3ccccc3C2)c(=O)c2cc(S(=O)(=O)N3CCCCC3)ccc21	nt	-21	nt	68*	-14
CC1CC(OCC(O)CN2CCOCC2)CC(C)(C)C1 (stereo unspecified)	1	-4	1	0	46*
CC(C)CCN1CCN(Cc2cccs2)CC1CCO (stereo unspecified)	1	-20	-18	14	31*
Cc1ccc(CN(C(=O)COc2ccccc2Cl)c2ccccn2)o1	nt	-16	nt	nt	nt
CCCn1nnnc1NCc1ccc(C(C)C)cc1	-1	1	-37	-1	34*
O=C(O)c1ccccc1S(=O)(=O)Cc1ccccc1	-2	-11	-5	1	36*
C/C(=C\c1ccccc1)CN1CCN(c2ccccc2)CC1	?	-6	1	0	-6
CCn1c(SCC(=O)c2[nH]c(C)c(C(C)=O)c2C)nnc1-c1cccs1	0	-8	3	0	99*
CCc1ccc(-n2nc(C)c3c(C(=O)Nc4cc(OC)cc(OC)c4)cc(C)nc32)cc1	nt	-7	nt	0	nt
Cc1ccc(/C=C/c2onc(C)c2S(=O)(=O)N2CCC(C(=O)Nc3cccc(C#N)c3)CC2)cc1	nt	-12	nt	2	nt
Brc1ccccc1OCCCN1CCCCCC1	-2	-18	-16	0	46*
CC(C)(CNC(=O)c1ccc(Br)o1)N1CCOCC1	-2	8	-17	0	7
Cc1sc2ncnc(OCC(=O)N3CC(=O)Nc4ccccc43)c2c1C	-2	32*	-8	-1	-1
O=C(N/C(=C/c1ccc(Br)cc1)C(=O)N1CCOCC1)c1ccc(Br)o1	2	86*	-5	0	-12
SMILES	D2 ag-1	D2 PAM-1	D2 PAM-2	D2 ag-2	D2 antagonist
CCC(C)c1ccccc1N1CC(C(=O)N2CCN(S(=O)(=O)c3cccc([N+](=O)[O-])c3)CC2)CC1=O (stereo unspecified)	4	-8	8	1	36*
Cn1c(SCC(=O)N2CCN(c3ccccc3)CC2)nnc1-c1ccco1	-3	-9	-10	1	2
CCOc1cc2[nH]c(=O)n(CCCCC(=O)N3CCCCCC3)c(=O)c2cc1OCC	1	36*	-5	1	16
CCC(C)NC(=O)Cn1c(=O)n(Cc2ccc(C(=O)NCc3ccc(C)cc3)cc2)c(=O)c2ccccc21 (stereo unspecified)	nt	-1	nt	1	nt
COC(=O)CN(c1ccccc1F)S(=O)(=O)c1ccccc1	-3	-5	8	-4	-10
COc1ccc(CCN(C)C2CCCN(C(=O)c3sccc3C)C2)cc1OC (stereo unspecified)	-2	-26	-15	0	57*
COc1ccc2ccc3c(c2c1)N=CC1(O3)N(C)c2ccccc2C1(C)C (stereo unspecified)	13	9	71*	1	2
CCC(=O)Nc1ccc(NC(=O)c2ccccc2)nc1	-1	1	-2	0	32*
Cc1ccc(N(CC(=O)N2CCN(c3cccc(C)c3C)CC2)S(=O)(=O)c2c(C)nn(C)c2C)cc1	nt	10	nt	-1	nt
CCN(CC(=O)Nc1ccc2c(c1)OCCO2)C(=O)COc1cc(C)ccc1Cl	-5	1	-12	-1	33*
O=C(CCN1CCN(c2ccc([N+](=O)[O-])cc2)CC1)c1ccc(Cl)cc1	2	-8	-1	2	34*
CC1Cc2cc(S(=O)(=O)NCc3ccccc3Cl)ccc2N1C(=O)C1CCC1 (stereo unspecified)	nt	nt	nt	0	nt
Oc1ccc(-c2nccc(-c3ccc(Cl)cc3Cl)n2)cc1	0	95*	-3	-1	6
COc1ccc2nc(SC)c(C#N)cc2c1	0	-5	5	-1	55*
CN(C(=O)c1cccnc1)c1nnc(-c2ccccn2)s1	-3	-3	-6	3	16
C/C(CC(=O)N1CCN(C=O)CC1)=N\NC(=O)c1cc2ccccc2cc1O	-6	-10	51*	0	7
Cc1cccc(NC(=O)CSc2nc3ccccc3c3nc(CCn4cncc4C)nn23)c1	nt	0	nt	0	nt
CCCn1ccc2c(OCC(=O)Nc3ccc(C(F)(F)F)cc3)cccc2c1=O	nt	-7	nt	0	nt
O=C(Nc1ccccc1Cl)N1CCC2(CC1)Oc1ccccc1C(=O)N2Cc1ccc(F)cc1	nt	-2	nt	-1	nt
CC(=O)N1CCN(Cc2nc3cc([N+](=O)[O-])ccc3n2C)CC1	0	nt	-6	nt	nt
CC(=O)C1=C(C)NC(C)=C(C(C)=O)C1c1cccs1	-4	7	6	0	-10
COc1ccc(NC(=O)Cn2c(=O)n(Cc3ccco3)c(=O)c3cc(OC)c(OC)cc32)cc1	nt	-6	nt	1	nt
O=C(CCC(=O)Nc1ccccc1)N/N=C/C=C/c1ccccc1	1	-10	-2	0	30*
Cc1ccc(C)c(NC(=O)Cn2ncc3c([nH]c4ccccc43)c2=O)c1	nt	-4	nt	1	nt
COc1cccc(-c2nc(SCC(=O)NC3CCCC3)c(-c3ccc(F)cc3)[nH]2)c1	nt	-15	nt	nt	nt
